Results on 17 compounds are retold here after PubChem BioAssay (EPA / NIEHS).

A short description of assay [1]: ATG_GLI_CIS: Attagene CIS-FACTORIAL HepG2 Assay for human Zinc Finger Protein GLI1 (AID 2282945). As to conditions: HepG2, Attagene cis-factorial reporter mRNA, GLI element; actives raise or lower the signal. Summed up: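 HepG2 cells transiently transfected with cis-promoter multiplexed reporter units report endogenous transcription factor activity. After 24 h chemical exposure, reporter mRNA was quantified by RT-PCR, 6-FAM labelling, HpaI digestion and capillary electrophoresis, with bidirectional fitting against DMSO.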

For assay [2], the target named is Bile acid receptor (Homo sapiens) (UniProt Q96RI1). The assay can be described thus: ATG_IR1_CIS: Attagene CIS-FACTORIAL HepG2 Assay for human Nuclear Receptor Subfamily 1 Group H Member 4 (NR1H4), IR1 submotif (AID 2282946). As to conditions: IR1 reporter transcription, actives raise or lower the signal. Summed up: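 Transient MRTU transfection, HepG2; 24 h dosing; RNA → RT-PCR → 6-FAM primer extension → HpaI digest → capillary electrophoresis fluorescence. Gain/loss of signal fitted relative to DMSO.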

Assay [3] in a line: ATG_GRE_CIS: Attagene CIS-FACTORIAL HepG2 Assay for human Glucocorticoid Response Elements (GRE) (AID 2282947). As to conditions: HepG2 GRE cis-reporter, Attagene multiplex mRNA; actives raise or lower the signal. Summed up: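 Following 24 h chemical exposure of transiently transfected HepG2 cells, total RNA was reverse-transcribed and reporter cDNA amplified, fluorescently labelled and sized by capillary electrophoresis. Signal gain or loss was fitted relative to DMSO vehicle.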

Assay [4] can be described thus: ATG_ISRE_CIS: Attagene CIS-FACTORIAL HepG2 Assay for human Interferon Regulatory Factor 1 (IRF1) binding to an Interferon-Stimulated Response Element (ISRE) (AID 2282948). As to conditions: HepG2 ISRE cis-reporter (Attagene), mRNA transcription readout; actives raise or lower the signal. The gist of the method:
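Transfected HepG2 (multiple reporter transcription units, cis elements) dosed 24 h. RNA → oligo(dT) RT → PCR → 6-FAM primer extension → HpaI → CE. DMSO = negative control/baseline.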

Assay [5] in a line: ATG_M_32_CIS: Attagene CIS-FACTORIAL HepG2 Assay for M32 Transcription Factor (Internal Marker) (AID 2282949).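 Also: background control marker of the multiplexed CIS panel rather than a real target.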 As to conditions: HepG2 Attagene cis-factorial M32 reporter, mRNA; actives raise or lower the signal. Summed up: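 Fluorescent capillary electrophoresis peaks of HpaI-digested, FAM-labelled RT-PCR reporter products give the signal. Source: transiently transfected human liver HepG2 cells, 24 h after chemical dosing; bidirectional fitting against DMSO.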

Assay [6] can be described thus: ATG_M_06_CIS: Attagene CIS-FACTORIAL HepG2 Assay for M06 Transcription Factor (Internal Marker) (AID 2282950). As to conditions: HepG2 Attagene CIS-FACTORIAL M06 internal marker reporter; actives raise or lower the signal. Summed up: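 Measured 24 h post-dosing in transiently transfected HepG2 cells, this internal-marker endpoint reports reporter mRNA via RT-PCR with fluorescent primer extension and capillary electrophoresis. DMSO served as negative control and baseline for bidirectional fitting.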

Assay [7] deals with Hypoxia-inducible factor 1-alpha (Homo sapiens) (UniProt Q16665). The assay can be described thus: ATG_HIF1a_CIS: Attagene CIS-FACTORIAL HepG2 Assay for human Hypoxia Inducible Factor 1 (HIF1A) (AID 2282951). As to conditions: HepG2 Attagene cis-factorial HIF1a reporter transcription; actives raise or lower the signal. Summed up: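 Endogenous-TF cis reporter readout, human HepG2 cells, 24 h incubation; mRNA detected via RT-PCR and capillary electrophoresis fluorescence; DMSO-normalised bidirectional fitting.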

Assay [8] concerns the target Hepatocyte nuclear factor 6 (Homo sapiens) (UniProt Q9UBC0). The experiment in a line: ATG_HNF6_CIS: Attagene CIS-FACTORIAL HepG2 Assay for human Hepatocyte Nuclear Factor 6 (HNF6) (AID 2282952). As to conditions: HepG2 Attagene cis-factorial HNF6 reporter transcription; actives raise or lower the signal. Summed up: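 Cells are HepG2 carrying transiently transfected cis-promoter reporter units. Treatment lasts 24 h, after which reporter transcripts are reverse-transcribed, amplified, FAM-labelled and sized by capillary electrophoresis. DMSO serves as baseline.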

Assay [9] deals with Heat shock factor protein 1 (Homo sapiens) (UniProt Q00613). The experiment in a line: ATG_HSE_CIS: Attagene CIS-FACTORIAL HepG2 Assay for human Heat Shock Transcription Factor 1 (HSE) (AID 2282953). As to conditions: HepG2 HSE cis-reporter, Attagene RNA transcription; actives raise or lower the signal. Summed up:
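Reporter mRNA induction in HepG2 is measured 24 h after dosing, using transiently transfected multiplexed cis-regulated reporter units. Signal comes from capillary electrophoresis of labelled RT-PCR products, with DMSO as negative control.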

The nature of assay [10]: ATG_MRE_CIS: Attagene CIS-FACTORIAL HepG2 Assay for human Metal Responsive Element (MRE) (AID 2282954). As to conditions: HepG2 MRE cis-reporter transcription, Attagene multiplex; actives raise or lower the signal. Summed up:
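Step one: transfect HepG2 with cis-regulated reporter units. Step two: dose 24 h. Step three: isolate RNA, RT-PCR, 6-FAM label, HpaI digest, capillary electrophoresis. Fit bidirectionally to DMSO.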

Activity calls are given as the source filed them. The calls were made as follows: active = hit-call score of the fitted dose curve at least 0.9, where 1 is the maximum; inactive = score below 0.9.

Chain of Heat shock factor protein 1 (Homo sapiens) (Q00613 whole entry, looked up): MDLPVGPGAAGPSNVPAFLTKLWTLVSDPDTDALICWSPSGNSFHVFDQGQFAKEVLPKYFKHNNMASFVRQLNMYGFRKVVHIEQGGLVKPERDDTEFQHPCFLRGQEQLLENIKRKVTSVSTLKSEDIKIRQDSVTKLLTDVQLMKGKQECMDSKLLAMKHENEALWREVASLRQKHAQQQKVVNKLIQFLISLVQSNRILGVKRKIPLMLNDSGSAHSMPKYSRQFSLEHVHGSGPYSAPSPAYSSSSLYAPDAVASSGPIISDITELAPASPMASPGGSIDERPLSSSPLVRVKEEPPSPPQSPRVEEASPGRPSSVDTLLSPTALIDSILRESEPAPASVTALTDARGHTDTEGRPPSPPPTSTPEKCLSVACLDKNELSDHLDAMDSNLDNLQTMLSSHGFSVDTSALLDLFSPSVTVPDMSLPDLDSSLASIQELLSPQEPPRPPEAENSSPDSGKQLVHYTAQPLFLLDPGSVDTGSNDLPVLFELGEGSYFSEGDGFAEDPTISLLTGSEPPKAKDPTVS
Chain of Bile acid receptor (Homo sapiens) (Q96RI1 whole entry, looked up): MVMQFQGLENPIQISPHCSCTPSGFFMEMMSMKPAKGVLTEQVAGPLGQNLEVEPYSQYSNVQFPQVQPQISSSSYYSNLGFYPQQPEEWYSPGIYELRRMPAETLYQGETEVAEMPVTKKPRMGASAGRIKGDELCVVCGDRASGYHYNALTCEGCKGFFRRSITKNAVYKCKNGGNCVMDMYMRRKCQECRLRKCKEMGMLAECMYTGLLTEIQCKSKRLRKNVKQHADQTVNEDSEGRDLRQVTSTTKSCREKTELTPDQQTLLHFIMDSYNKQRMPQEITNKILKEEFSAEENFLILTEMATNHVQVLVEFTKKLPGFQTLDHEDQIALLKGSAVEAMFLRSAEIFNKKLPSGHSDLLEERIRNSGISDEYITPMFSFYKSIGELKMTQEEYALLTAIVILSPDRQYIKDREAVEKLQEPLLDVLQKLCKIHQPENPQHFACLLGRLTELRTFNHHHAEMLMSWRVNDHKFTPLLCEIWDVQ
Chain of Hypoxia-inducible factor 1-alpha (Homo sapiens) (Q16665 whole entry, looked up): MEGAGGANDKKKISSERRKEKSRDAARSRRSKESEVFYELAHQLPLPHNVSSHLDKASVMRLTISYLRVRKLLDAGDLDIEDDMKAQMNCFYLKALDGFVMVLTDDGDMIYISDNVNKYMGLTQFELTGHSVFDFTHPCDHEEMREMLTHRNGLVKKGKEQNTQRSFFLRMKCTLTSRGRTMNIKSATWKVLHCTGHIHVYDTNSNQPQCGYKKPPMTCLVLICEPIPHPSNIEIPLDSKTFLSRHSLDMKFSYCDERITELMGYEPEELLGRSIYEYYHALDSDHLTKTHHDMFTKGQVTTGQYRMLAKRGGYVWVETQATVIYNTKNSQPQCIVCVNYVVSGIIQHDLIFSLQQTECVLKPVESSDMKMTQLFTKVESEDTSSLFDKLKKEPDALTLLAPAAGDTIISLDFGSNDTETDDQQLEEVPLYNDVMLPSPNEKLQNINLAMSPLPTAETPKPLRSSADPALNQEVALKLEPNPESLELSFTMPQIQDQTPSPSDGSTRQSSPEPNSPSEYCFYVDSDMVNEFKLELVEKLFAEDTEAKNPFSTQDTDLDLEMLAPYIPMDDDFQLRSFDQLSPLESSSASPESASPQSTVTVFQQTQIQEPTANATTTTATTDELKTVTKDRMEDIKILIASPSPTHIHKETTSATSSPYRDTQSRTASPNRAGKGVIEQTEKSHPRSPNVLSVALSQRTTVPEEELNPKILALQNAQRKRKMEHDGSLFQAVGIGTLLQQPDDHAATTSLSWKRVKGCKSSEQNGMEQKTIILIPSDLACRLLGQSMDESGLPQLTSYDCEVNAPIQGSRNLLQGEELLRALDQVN
Chain of Hepatocyte nuclear factor 6 (Homo sapiens) (Q9UBC0 whole entry, looked up): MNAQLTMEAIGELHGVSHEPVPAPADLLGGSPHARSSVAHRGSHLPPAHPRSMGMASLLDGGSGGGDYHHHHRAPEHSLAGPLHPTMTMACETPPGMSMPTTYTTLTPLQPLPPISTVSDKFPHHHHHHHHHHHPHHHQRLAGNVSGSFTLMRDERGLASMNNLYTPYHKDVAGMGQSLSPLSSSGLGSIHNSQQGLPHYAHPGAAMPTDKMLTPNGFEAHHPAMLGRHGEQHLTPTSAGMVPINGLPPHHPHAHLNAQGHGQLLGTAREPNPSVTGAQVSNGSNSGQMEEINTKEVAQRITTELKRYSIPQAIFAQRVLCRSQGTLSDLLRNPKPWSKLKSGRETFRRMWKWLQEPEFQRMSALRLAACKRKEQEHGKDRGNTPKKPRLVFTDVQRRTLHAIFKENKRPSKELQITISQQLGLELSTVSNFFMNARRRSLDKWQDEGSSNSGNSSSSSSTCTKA

On to `CS(=O)(=O)c1ccc(C(=O)C2C(=O)CCCC2=O)c([N+](=O)[O-])c1`, for which the call in assay [1], in assay [2], in assay [3], in assay [4], in assay [5] and in assay [6] was inactive. The call in assay [7], in assay [8], in assay [9] and in assay [10] was inactive.
For the compound `O=P(O)(O)CCCl`, the compound was classed as inactive in [1], in assay [2], in assay [4], in [5], in assay [6] and in assay [7]. The outcome in assay [8], in assay [9] and in assay [10] was inactive.
As to `CC(C)N1C(=O)c2ccccc2NS1(=O)=O`, the compound was called inactive in assay [1], in assay [3], in assay [4], in [5], in assay [6] and in assay [7]. Further, the call in [8], in [9] and in assay [10] was inactive.
`O=C(O)c1c(Cl)ccc2cc(Cl)cnc12`: the compound was called inactive in assay [1], in assay [2], in [3], in [4], in assay [5] and in assay [7]. The result in [8], in assay [9] and in assay [10] was inactive.
Take `CCOC(=O)C(C)OC(=O)c1cc(Oc2ccc(C(F)(F)F)cc2Cl)ccc1[N+](=O)[O-]` (stereo not given): the compound was called inactive in assay [1], in assay [3], in assay [4], in [5], in assay [6] and in [7]. The compound was classed as inactive in [8], in assay [9] and in assay [10].
With `N#CN=C1SCCN1Cc1ccc(Cl)nc1`, the compound was classed as inactive in assay [1], in assay [3], in [4], in assay [5], in assay [6] and in [7]. In addition, the compound was called inactive in assay [8], in assay [9] and in assay [10].
In the case of `N#Cc1c[nH]cc1-c1cccc2c1OC(F)(F)O2`, the outcome in assay [1], in assay [3], in [4], in [5], in [6] and in assay [7] was inactive. Also, the compound was called inactive in assay [8] and in assay [9]. Besides, the concentration at half-maximal activity (AC50) in assay [10] is 8.67 µM (active).
With `CCN(CC)c1nc(C)cc(OP(=S)(OC)OC)n1`, the call in [1], in assay [3], in assay [4], in [5], in assay [6] and in assay [8] was inactive. For the same compound, the compound was classed as inactive in assay [9]. Also, the AC50 in assay [7] and in [10] was 50 µM (active) each time.
On to `Clc1cccc(C(Cl)(Cl)Cl)n1`, for which the compound was classed as inactive in [1], in assay [2], in assay [4], in [5], in assay [6] and in assay [7]. Also, the result in [8], in assay [9] and in assay [10] was inactive.
On to `COCC(=O)N(c1c(C)cccc1C)C(C)C(=O)OC` (stereo not given), for which the compound was classed as inactive in [1], in assay [2], in assay [4], in assay [5], in assay [6] and in [7]. The outcome in [8], in assay [9] and in assay [10] was inactive.
For the compound `COC(=O)N(C(=O)N1CO[C@@]2(C(=O)OC)Cc3cc(Cl)ccc3C2=N1)c1ccc(OC(F)(F)F)cc1`, the compound was called inactive in assay [1], in assay [3], in assay [4], in assay [5], in assay [6] and in [7]. Further, the compound was called inactive in assay [8] and in [9]. Moreover, the AC50 in [10] was 2.11 µM (active).
Regarding `CCOc1cc(C(C)(C)C)ccc1C1COC(c2c(F)cccc2F)=N1` (stereo not given), the outcome in [1], in [2], in assay [4], in [5], in assay [6] and in assay [7] was inactive. Further, the outcome in [8] and in assay [9] was inactive. Besides, in assay [10], the AC50 was 5.07 µM (active).
As to `CCCCOCN(C(=O)CCl)c1c(CC)cccc1CC`, the call in assay [1], in assay [2], in [3], in assay [4], in assay [5] and in assay [7] was inactive. Also, the outcome in assay [8], in assay [9] and in assay [10] was inactive.
As to `CCCCC(O)(Cn1cncn1)c1ccc(Cl)cc1Cl` (stereo not given), the compound was called inactive in [1], in [3], in assay [4], in assay [5] and in assay [7]. For the same compound, the AC50 was 91.3 µM (active) in assay [2], 88.4 µM (active) in assay [8], 76.2 µM (active) in assay [9] and 61.5 µM (active) in assay [10].
For `COc1ccc(-c2ccccc2)cc1NNC(=O)OC(C)C`, the compound was classed as inactive in assay [1], in assay [2], in assay [4], in assay [5], in [6] and in assay [8]. The AC50 in assay [3] was 13.2 µM (active); in assay [7] it was 22.8 µM (active); in assay [9] it was 50 µM (active); in [10], 22.7 µM (active).
Take `COP(=S)(OC)Oc1ccc([N+](=O)[O-])c(C)c1`: the compound was classed as inactive in assay [1], in [2], in assay [3], in assay [4], in assay [5] and in [7]. The call in [8] and in assay [9] was inactive. In [10], the half-maximal activity concentration (AC50) is 50 µM (active).
Take `COCC(C)N(C(=O)CCl)c1c(C)csc1C` (stereo not given): the compound was called inactive in assay [1], in [2], in assay [3], in [4], in assay [5] and in assay [7]. The compound was called inactive in assay [8], in assay [9] and in assay [10].
